In PubChem BioAssay (NCI):
The panel holds about 83,000 compounds, 20% with a hit somewhere; the sample as a whole holds those more often.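 Treatment: one concentration, 48 hours, 96-well format. Scoring: percent growth, with anything below 10 considered active.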 Unmarked numbers belong to inactive results. Active and inactive are the calls of the source.

Tests used:
Assay in all cases: NCI-60 one-dose screen, 48 h (100 = growth as untreated, 0 = no growth, -100 = all killed)
Conditions in all cases: 10 µM unless noted
SK-MEL-2 melanoma = test system: SK-MEL-2 melanoma
EKVX NSCLC = test system: EKVX NSCLC
SN12C renal = test system: SN12C renal
UO-31 renal = test system: UO-31 renal
TK-10 renal = test system: TK-10 renal
ACHN renal = test system: ACHN renal
CAKI-1 renal = test system: CAKI-1 renal
CCRF-CEM leukemia = test system: CCRF-CEM leukemia
MOLT-4 leukemia = test system: MOLT-4 leukemia

SMILES | growth (SK-MEL-2 melanoma) | growth (EKVX NSCLC) | growth (SN12C renal) | growth (UO-31 renal) | growth (TK-10 renal) | growth (ACHN renal) | growth (CAKI-1 renal) | growth (CCRF-CEM leukemia) | growth (MOLT-4 leukemia)
N=C(N)c1ccc(-c2ccc(-c3ccc(Cl)c(Cl)c3)o2)cc1 | 102% | 69.8% | -81% (active) | -69.1% (active) | 76% | -70.7% (active) | 53% | -24.9% (active) | -31% (active)
c1ccc2c(c1)ncn2-c1nc2ccccc2n2c1nc1ccccc12 | 104% | 61.8% | 85.9% | 48% | 79.6% | 63.1% | 62.3% | 80.6% | 80.3%
Cl.[Pt].[c-]1ccccc1-c1ccccn1.c1ccc(P(c2ccccc2)C([PH+](c2ccccc2)c2ccccc2)[PH+](c2ccccc2)c2ccccc2)cc1 | -2.53% (active) | 10.8% | 9.75% (active) | -0.14% (active) | 21.1% | 4.96% (active) | -5.66% (active) | 14.5% | 13.8%
CC1=CC(=O)C(C(C)C)=CC1=Nc1cc(Br)c(O)c(Br)c1 | 23.5% | 44.1% | 36.3% | 48.4% | 93.2% | 57.8% | 51.3% | -1.08% (active) | 23.8%
Cn1ncc2c(Nc3ccc(Br)cc3)nc(Nc3ccc(Br)cc3)nc21 | 47.6% | 41% | 47.1% | 68.3% | 73.1% | 40.1% | 37.7% | 27.8% | 26.7%
CNC(=O)c1c(NC(=O)c2ccc(C(C)(C)C)cc2)sc2c1CCC(=O)C2 | -2.66% (active) | 14.6% | 7.81% (active) | -95.5% (active) | 40% | -45.9% (active) | -14.3% (active) | 1.79% (active) | 2.3% (active)
CCOC(=O)c1ccc(-c2ccc3cc(OC)ccc3c2)nc1C | 102% | 99.4% | 101% | 93.9% | 84.3% | 96.8% | 114% | 95.3% | 78%
Cc1ccc2c(n1)C(=O)C(Oc1ccc(F)cc1)=CC2=O | 110% | 103% | 100% | 93.9% | 101% | 9.92% (active) | 99.1% | 40.2% | 66.2%
N=C(N)c1ccc(-c2ccc(-c3ccc(Cl)cn3)s2)cc1 | 99.8% | 65.8% | 10.2% | 57.6% | 91.9% | 12% | 63.2% | 3.3% (active) | 4.73% (active)
COc1ccccc1C(=O)NC(=S)Nc1ccc(-c2nc3ccccc3[nH]2)cc1 | 109% | 91.1% | 46% | 28.5% | 59.6% | 71.4% | 105% | 80.8% | 91.9%
N=C(N)c1ccc(-c2ccc(-c3ccc(Cl)c(Cl)c3)o2)nc1 | 108% | 97.3% | -72.8% (active) | -92% (active) | 116% | -86.9% (active) | 87.1% | 2.34% (active) | 9.85% (active)
Cc1c(C)c2c(c(C)c1NC(=O)/C=C\C(=O)O)CCC(C)(CCCC(C)CCCC(C)CCCC(C)C)O2 (stereo unspecified) | 27% | 74.3% | 50.6% | 37.2% | 43.6% | 45.5% | 46.8% | 13.6% | 33.9%
O=C1Nc2ccccc2/C1=N/N=C/c1ccsc1 | 107% | 90.9% | 95.3% | 74.8% | 137% | 102% | 92% | 101% | 103%
CCCN1CCN(c2ccc3nc(-c4ccc5nc(-c6cc(OC)c(OC)c(OC)c6)[nH]c5c4)[nH]c3c2)CC1 | 70.9% | 109% | 85.4% | 86.5% | 125% | 96.4% | 105% | 41.2% | 62.6%
CNCCNc1nc2ccccc2c2c(=O)c3cc(F)ccc3oc12 | 100% | 71.9% | 46.9% | 37.7% | 80.2% | 24% | 45% | 52.4% | 10.7%
Cc1c(Cl)cccc1NS(=O)(=O)c1ccccc1 | 132% | 114% | 103% | 90.4% | 104% | 98.4% | 116% | 124% | 102%
O=[N+]([O-])c1cccc(/C=C/c2ccccn2)c1 | 117% | 74.3% | 84.3% | 69.4% | 104% | 72.1% | 52.3% | 65.5% | 75.2%
COc1ccccc1NC(=O)Nc1ccc(-c2nc3ccccc3o2)cc1 | 130% | 92.8% | 98.7% | 94.5% | 118% | 95.4% | 103% | 101% | 75.1%
O=C(NCCOCCOCCNc1cccc2c1C(=O)N(C1CCCNC1=O)C2=O)c1cc2c(o1)C(=O)c1ccccc1C2=O (stereo unspecified) | -13.6% (active) | 17.7% | -74.3% (active) | -19.8% (active) | 8.39% (active) | 14% | -10.1% (active) | 14.9% | 8.89% (active)
CN(C)c1ccc(-c2cc(-c3ccc(Nc4nc(Nc5ccccc5)nc(Nc5ccc(Cl)cc5)n4)cc3)nc(N)n2)cc1 | 47.2% | 33.3% | 50% | 39% | 74.6% | 46.3% | 39.5% | 5.11% (active) | -4.17% (active)
CCN(CC)CCCNC(=O)c1ccc(N)cc1 | 99% | 104% | 103% | 78.8% | 97.8% | 97.3% | 107% | -34.9% (active) | 85.3%
Nc1ccc(S(=O)(=O)Nc2ccsc2-c2nc(-c3ccccc3)no2)cc1 | 32.3% | 73% | 84.8% | 71.3% | 66.1% | 87.8% | 53.8% | 53.2% | 36.5%
O=c1[nH]c(=O)n(C2CC(O)C(CO)O2)cc1CO (stereo unspecified) | 53.5% | 98.8% | 76.2% | 102% | 90.5% | 101% | 86.3% | 79.8% | 87.7%
O=C(CC12CC3CC(CC(C3)C1)C2)NCCOCCOCCNC(=O)c1cc2c(o1)C(=O)c1ccccc1C2=O | -42% (active) | -66.4% (active) | -96.3% (active) | -60.1% (active) | -27.1% (active) | -74% (active) | -65.8% (active) | 12.6% | -4.92% (active)
COc1cccc(-c2nc3sccn3c2-c2ccnc(NCCNS(=O)(=O)c3c(Cl)cccc3Cl)c2)c1 | 74.6% | 55.6% | 60.5% | 24.1% | 68.5% | 44% | 36.3% | 31.1% | 33.7%
O=C(NC(=S)Nc1ccc(-c2nc3ccccc3[nH]2)cc1)c1ccc2ccccc2c1 | 98.2% | 58.2% | 15.9% | -84.4% (active) | -16.5% (active) | -0.473% (active) | 24.5% | 49.6% | 59%
O=C(/C=C/C12c3ccccc3C(c3ccccc31)C1C(=O)N(c3ccccc3)C(=O)C12)c1ccc(Cl)cc1 (stereo unspecified) | 22.3% | 22.9% | 19.9% | -37.1% (active) | 42.8% | -36.2% (active) | 54.2% | 13% | 11.9%
O=C(/C=C/C12c3ccccc3C(c3ccccc31)C1C(=O)NC(=O)C12)c1ccccc1 (stereo unspecified) | 30.9% | 21% | 18.8% | 39.7% | 44.3% | 32.7% | 45.2% | 12.6% | 16.6%
O=C(/C=C/C12c3ccccc3C(c3ccccc31)C1C(=O)NC(=O)C12)c1ccc(Cl)cc1 (stereo unspecified) | -7.61% (active) | 17.8% | -14.4% (active) | -55.2% (active) | 12.6% | -44.8% (active) | 33.6% | 11.5% | 11.1%
